Experimental findings from PMC5540273 (PLoS ONE, 2017) are described below.
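Also: KINOMEscan kinase panel screen.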

In this test the test system is T1, LZK.
T1 construct: gene MAP3K13
To be noted: concentration: 1 μM, replicates: in singlicate; n = 1.
With `COC(=O)C(Cc1ccccc1)NC(=O)NC1CCN(c2ccnc(Nc3ccc(F)cc3)n2)C1` (stereo not drawn) [GSK1379714], the “%Inh” value is 23%.
With `CSc1ccc(-c2nc3n(c2-c2ccncc2)CCC3)cc1` [SKF-105561], the “%Inh” value is given as 45%.
The result for `COc1ccc(Nc2nccc(N3CCC(NC(=O)c4cc5ccccc5s4)C3)n2)cc1` (stereo not drawn) [GSK1379738] reads 23%.
In the case of `Cc1ccc(NC(=O)Nc2ccc(Cl)cc2)cc1-c1ccc(C(=O)Nc2ccncc2)cc1` [GSK1398472], the “%Inh” value stood at 3%.
The same measure for `CC(C)c1ccc(O)cc1Nc1ccnc2ccc(C(F)(F)F)cc12` [GW482059]: 0%.
The result for `COC(=O)c1cccc(NC(=O)NC2CCN(c3ccnc(Nc4ccc(F)cc4)n3)C2)c1` (stereo not drawn) [GSK1379725] reads 6%.
The result for `O=c1cc(N2CCOCC2)nc2n(Cc3ccccc3F)ccn12` [GSK2297428] reads 0%; that for `Cc1ccccc1-c1cc(-c2c[nH]nc2-c2ccccn2)ccn1` [GW680061], 4%.
Consider `COc1ccc(Nc2nccc(NCCNC(=O)Nc3cc(C)ccc3C)n2)cc1` [GSK1379899], for which the “%Inh” value amounted to 0%.
The same measure for `FC(F)(F)c1ccccc1-c1cc(-c2c[nH]nc2-c2ccccn2)ccn1` [GW679396]: 11%.
The same measure for `Cc1ccccc1Cn1ccn2c(=O)cc(N3CCOCC3)nc12` [GSK2269905]: 0%; for `Cc1ccc(NC(=O)Nc2ccc(Cl)c(C(F)(F)F)c2)cc1-c1ccc(C(=O)Nc2ccncc2)cc1` [GSK1398470]: 0%.
The result for `CCc1ccc(-c2ccc3c(c2)-c2n[nH]cc2S(=O)(=O)N3C)cc1` reads 0%; that for `CNCc1ccc2nc(NC(=O)c3ccc(C(C)(C)C)cc3)cn2c1`, 0%.
On to `Fc1ccc(-c2nn3cccc(F)c3c2-c2ccncc2)cc1` [GW475620], for which the “%Inh” value stood at 0%.
The same measure for `CNc1nc(-c2ccc3c(N)n[nH]c3c2)cc(N2C[C@@H](C(=O)Nc3ccccc3)CC[C@H]2C)n1` [GSK2298859]: 20%.
The result for `Cc1ccc(NC(=O)Nc2ccccc2F)cc1-c1ccc(C(=O)Nc2ccncc2)cc1` [GSK1398477] reads 0%; that for `Cc1ccc(NC(=O)c2ccc(Cl)cc2)cc1-c1ccc(C(=O)Nc2ccncc2)cc1` [GSK1398467], 3%.
The same measure for `COC(=O)C(NC(=O)NC1CCN(c2ccnc(Nc3ccc(F)cc3)n2)C1)c1ccccc1` (stereo not drawn) [GSK1379712]: 18%; for `Nc1nccc(-c2c(-c3ccc(F)cc3)ncn2C2CCN(Cc3ccccc3)CC2)n1` [SB-219980]: 0%; for `NS(=O)(=O)c1cccc(N/C=C2\C(=O)Nc3ccc(S(=O)(=O)Cc4c(Cl)cccc4Cl)cc32)c1` [GSK398099]: 0%.
For the molecule `CN1c2ccc(-c3ccc(C(N)=O)cc3)cc2-c2[nH]ncc2S1(=O)=O`, the “%Inh” value is 0%.
Take `CNC(=O)c1ccc(C)c(-n2c(C)cc(OCc3ccc(F)cc3F)c(Br)c2=O)c1`: the “%Inh” value was determined as 0%.
The same measure for `Nc1ncnc2occ(-c3ccc4c(c3)CCN4C(=O)Cc3cc(F)ccc3F)c12` [GSK2645446]: 0%.
`Cc1c(Cn2c(C)c(C)n3c(=O)cc(N4CCOCC4)nc23)cccc1C(F)(F)F` [GSK2328680]: the “%Inh” value was found to be 0%.
The same measure for `Cc1ccc(-c2nc(Nc3ccncc3)c3ccccc3n2)s1` [GSK189015]: 0%; for `O=C1NC(=O)C(c2ccc(Cl)cc2)=C1Nc1cccc(Cl)c1` [SB-317651]: 6%.
On to `Cn1cnc2c(N)ncnc21` [SKF-97623], for which the “%Inh” value worked out at 2%.
Regarding `Cc1ccc(NC(=O)Nc2ccccc2)cc1-c1ccc(C(=O)Nc2ccncc2)cc1` [GSK1398471], the “%Inh” value is 0%.
The same measure for `CCn1c(-c2c(N)noc2C)nc2cnccc21` [SB-737856]: 0%; for `COc1ccc(Nc2nccc(-c3ccc(NC(=O)c4cc5cc(F)ccc5[nH]4)cc3)n2)cc1` [GSK1229496]: 21%.
As to `Nc1cccc(-c2ccc3c(N)n[nH]c3c2)n1` [GSK2192730], the “%Inh” value turned out to be 0%.
As for `CS(=O)(=O)CCNCc1nc(-c2ccc3ncnc(Nc4ccc(OCc5ccccc5)c(Cl)c4)c3c2)cs1.Cl` [GW582764], the “%Inh” value was found to be 36%.
The result for `COc1ccc(Nc2nccc(N3CCC(NC(=O)C(C)c4ccc(Cl)cc4)C3)n2)cc1` (stereo not drawn) [GSK1379735] reads 0%; that for `Cc1cnc(N)c(/C=C/c2cncc(C(=O)NCCc3ccc(Cl)cc3Cl)c2)c1.Cl` [GSK190937], 0%; that for `O=C(Nc1n[nH]c2nc(-c3cccs3)c(Br)cc12)C1CC1` [SB-735297], 0%.
